Out of some 69,000 compounds screened, about 950 (1.4%) showed an effect of 50% or more. The sample as a whole holds a higher share of strong results than the screen did.

The values that follow come from ChEMBL document CHEMBL3988442, “University of Dundee, Small-Polar-MMV Screening Library” (2021).

The test system of the test is Mycobacterium tuberculosis. In words: Cornell M. t heat shock assay. Also: in the data most compounds retested in dose-response had high values. Details: dose or concentration left out as unconfirmed. In kind it is functional, organism-based.
`O=C(NC1CC1)[C@H]1C[C@H]2OCC[C@H]2N(Cc2cccnc2)C1.O=C(O)C(F)(F)F.O=C(O)C(F)(F)F`: the “Percent Effect” value was 0.4638%. Consider `CCc1cc(=O)n(CCNC(=O)Nc2ccc(OC(F)(F)F)cc2)cn1`, for which the “Percent Effect” value was 32.6%.

Turning to `Cn1ccnc1-c1ccc(NCC2COc3ccccc3O2)nn1` (centres undefined), the “Percent Effect” value is recorded as 32.53%. Under `Cl.O=C(O)CN1CCC(C(F)(F)F)CC1` stands 11.41%. As for `O=C(Cc1ccccc1)N1CC[C@H]2[C@@H]1CCC(=O)N2Cc1ccncc1.O=C(O)C(F)(F)F`, the “Percent Effect” value came out at -22.84%.

Turning to `CC1c2ncc(CNC(=O)C3CC3)n2CCN1Cc1cccnc1.O=C(O)C(F)(F)F.O=C(O)C(F)(F)F` (centres undefined), the “Percent Effect” value was determined as -10.62%. Under `COCCN(C)Cc1cc(Cl)ccc1OCC(O)CN1CCCCCC1` (centres undefined) stands 4.611%; under `COCCN1CC[C@H]2OCC[C@@H](C(=O)N3CCCO3)[C@H]2C1.O=C(O)C(F)(F)F`, -19.22%; under `Cc1ccc(CN2CCC[C@@H]3CN(C(=O)c4ccco4)C[C@@H]32)s1.O=C(O)C(F)(F)F`, -26.86%. For `CN(Cc1noc(C2CC2)n1)C1CCN(CCc2cccs2)C1` (centres undefined) the value was 12.6%; for `COc1ccnc(N2Cc3cnc(C(C)(C)C)nc3C2)n1`, 14.25%; for `CCCN1C[C@H]2CC[C@@H]1CN(c1nnc(C(C)C)s1)C2`, 23.85%.

For the molecule `Cn1cc(CN2CC[C@@H]3[C@@H](CO[C@H]3CNC(=O)c3ccco3)C2)cn1.O=C(O)C(F)(F)F.O=C(O)C(F)(F)F`, the “Percent Effect” value came out at -15.87%.

In the case of `CN(C)C(=O)C1(C)CN(Cc2cn(C)c3ccccc23)CCO1` (centres undefined), the “Percent Effect” value is 54.51%. Take `COC[C@H]1CC[C@@H]2[C@@H](CCN2Cc2ccco2)O1.O=C(O)C(F)(F)F`: the “Percent Effect” value stood at -6.92%. For `O=C(O)C(F)(F)F.O=C(O)C(F)(F)F.O=C(O)C(F)(F)F.O=C1CO[C@@H]2CN(Cc3cccnc3)C[C@H]2N1Cc1ccncc1` the value was -18.69%.

`CC(C)c1noc(CS(=O)(=O)CC(=O)NCCOc2ccccc2)n1`: the “Percent Effect” value is given as 41.58%. For `Cc1ccc(-c2nc(CN3CC(n4nc(C)cc4C)C3)no2)cc1` the value was 24.47%; for `COc1ccc(CN2C[C@@H]3OCCN(CC4CCCO4)[C@@H]3C2)cc1.O=C(O)C(F)(F)F.O=C(O)C(F)(F)F` (some centres undefined), 2.354%.

On to `CC(=O)c1ccc(NC(=O)N[C@H](C(=O)O)C(C)C)cc1`, for which the “Percent Effect” value amounted to -1.764%. Under `Cc1ccc(CN[C@@H]2COC[C@H]2c2ccc(F)cc2)cc1C.O=C(O)CC(O)(CC(=O)O)C(=O)O` stands -6.111%; under `Cc1noc([C@@H]2CC[C@@H]3[C@@H](CCN3S(=O)(=O)c3cccnc3)O2)n1.O=C(O)C(F)(F)F`, 58.53%; under `Cc1ccc(N2CCO[C@H]3CN(CC4CC4)C[C@H]32)nn1.O=C(O)C(F)(F)F.O=C(O)C(F)(F)F`, -7.487%. Take `CS(=O)(=O)CCC(=O)Nc1cnn(-c2ccccc2Cl)c1`: the “Percent Effect” value is recorded as -2.43%. For `Cc1nc2ccccc2nc1CN(C)CC1CCCN1c1cccnn1` (centres undefined), the “Percent Effect” value is recorded as 18.99%.

`COCC(=O)N1CCC(C)(c2cc(O)[nH]n2)CC1`: the “Percent Effect” value was determined as 53.15%. For `O=S(=O)(NCCNc1cc(-n2cccc2)ncn1)c1cccs1` the value was 9.38%; for `Cc1cc(N(C)CCN(C)C)n2nc(C)cc2n1`, -8.3%; for `COc1ccc(F)c(CN2CCC(c3cc(O)nc(C)n3)C2)c1.O=C(O)CC(O)(CC(=O)O)C(=O)O` (centres undefined), -13.93%. Under `COCC(=O)N1CCN(Cc2cccnc2)c2ncccc2C1.O=C(O)C(F)(F)F.O=C(O)C(F)(F)F` stands -17.68%; under `Cc1cnn(CCCNCc2csc(COc3ccccc3)n2)c1`, 15.28%. Turning to `Cc1ccc(CN2CCC3(CC2)C(c2ccccc2)CC(=O)N3C)o1.O=C(O)C(F)(F)F` (centres undefined), the “Percent Effect” value is given as 26.84%.

On to `CCOCc1cnc2n1CCN(C(=O)c1ccoc1C)C2C` (centres undefined), for which the “Percent Effect” value is listed as 26.88%. Under `COCC(=O)N1CCC2(CC1)C(=O)N(Cc1cccnc1)CCN2C.O=C(O)C(F)(F)F.O=C(O)C(F)(F)F` stands -22.77%. For `O=C(O)C(F)(F)F.c1cnc(N2CCC3(CC2)CN(CC2CC2)c2ccccc23)nc1` the value was 54.56%.

For the molecule `O=C(Cc1cccc(Cl)c1)N[C@@H]1CCNC[C@H]1O`, the “Percent Effect” value is -8.967%. Turning to `CC(C)n1cnc2ccc(NC(=O)CCCn3cccn3)cc2c1=O`, the “Percent Effect” value is on record as -15.69%.

In the case of `CC(C)Oc1cccc(CNC(Cc2ccsc2)c2nccs2)c1.Cl` (centres undefined), the “Percent Effect” value is reported as 2.523%. For `Cc1cc(=O)[nH]c(-n2nc(-c3cccs3)cc2N)n1` the value was 94.15%. For `O=C(CCN1CCN(c2ccc3nncn3n2)CC1)NC1CCCC1` the value was -7.134%; for `CN1CC(=O)N(c2ccsc2)CC12CCN(Cc1cnn(C)c1)C2.O=C(O)C(F)(F)F.O=C(O)C(F)(F)F` (centres undefined), -44.55%. Regarding `Cc1cc(F)ccc1N1CCC(N2C[C@@H](C)[C@@](C)(O)C2)CC1`, the “Percent Effect” value was 33.53%. Take `CCN(CC)c1ccc(NS(=O)(=O)c2cnn(C)c2)cn1`: the “Percent Effect” value was -23.7%. For the molecule `Cc1ccccc1C(C)N(C)Cc1nc2c(cnn2C)c(=O)[nH]1` (centres undefined), the “Percent Effect” value was -10.61%. For `CC(C1CCN(Cc2ccc(OC(F)F)cc2)CC1)N1CCOCC1` (centres undefined), the “Percent Effect” value is recorded as 96.37%. Turning to `CC(=O)N1CCN(c2cc(C3CCNCC3)ccn2)CC1.Cl.Cl`, the “Percent Effect” value was found to be 2.778%. For `CC(=O)c1cc(CN2C[C@H]3CC[C@@H]2CN(S(C)(=O)=O)C3)cs1` the value was 74.41%. On to `c1ccc2nc(CN3CCCC3c3noc(C4CC4)n3)ccc2c1` (centres undefined), for which the “Percent Effect” value is on record as 108.9%. `CCS(=O)(=O)Nc1cnn(Cc2cccc(Cl)c2)c1`: the “Percent Effect” value turned out to be 69.75%. For the molecule `Cc1ncsc1CN1C[C@@H]2COC[C@]2(CNC(=O)c2ccccc2)C1.O=C(O)C(F)(F)F`, the “Percent Effect” value is listed as -24.18%. `Cc1csc(NCC(=O)c2c[nH]c3ccccc23)n1.I`: the “Percent Effect” value is recorded as 13.99%. For `CCc1cc(NCCNc2cccnc2)n2nccc2n1`, the “Percent Effect” value was 0.7035%. For `Cc1cc(C)n(CC2CCCN2CC(=O)Nc2nncs2)n1` (centres undefined), the “Percent Effect” value is on record as -43.1%. Regarding `O=C(NCC1CC1)c1nnc2ccc(Cl)cc2n1`, the “Percent Effect” value is recorded as 102.8%.

Consider `Cc1cnc(N2CCC3(CCCN3C(=O)c3ccco3)CC2)nc1.O=C(O)C(F)(F)F`, for which the “Percent Effect” value worked out at 2.375%. Under `Cc1ccc(-c2nc(CNS(=O)(=O)N(C)C)[nH]c2-c2ccccn2)cc1` stands 101.5%; under `Cc1cccnc1N1CC2(CCN(Cc3cccnc3)C2)C1.O=C(O)C(F)(F)F.O=C(O)C(F)(F)F.O=C(O)C(F)(F)F`, -27.63%; under `CN(C)[C@@H]1CN(C(=O)Cc2ccccc2)[C@@H]2CCCO[C@H]12.O=C(O)C(F)(F)F`, -12.48%.

As to `CN1C(=O)CCC12CCN(c1ccc(C#N)cn1)CC2.O=C(O)C(F)(F)F`, the “Percent Effect” value stood at 8.745%. For `O=C(NC1CCC1)[C@H]1C[C@@H]2CN(CC3CC3)C[C@H]1O2.O=C(O)C(F)(F)F` the value was 18.28%; for `COc1cccc2c(C)c(C(=O)N3CCNCC3C(N)=O)[nH]c12.Cl` (centres undefined), -6.521%.

As to `COc1ccc(CNC(C)Cn2cccn2)cc1F` (centres undefined), the “Percent Effect” value is -3.821%.

Take `COc1cccc(-c2cc(NCc3nccn3C)n(C)n2)c1`: the “Percent Effect” value came out at 1.129%. For `Cc1cccc(CNC2CCCc3c2cnn3Cc2ccccc2)c1.Cl` (centres undefined), the “Percent Effect” value is recorded as -5.892%. Under `Br.O=C(CN(C1=NCCCC1)c1ccccc1)c1ccc(OC(F)F)cc1` stands 95.91%. For `Cc1ccc(CN2Cc3nnn(C)c3C(COCC3CC3)C2)s1.O=C(O)C(F)(F)F` (centres undefined) the value was -11.83%; for `CN1CCCC2(CCN(Cc3cncn3C3CCCCC3)C2)C1=O` (centres undefined), 13.88%. For `CCc1ccc(CN2CCN(c3ccc(Cl)nn3)CC2)nc1` the value was 15.06%; for `Cc1cccc(CN2CCC(NCC3CNc4cc(C)nn4C3)CC2)c1` (centres undefined), 108.8%. As to `CC(C)CC(NC(=O)c1ccco1)c1nc2cccnc2n1C` (centres undefined), the “Percent Effect” value was found to be -10.38%.

In the case of `CCC1(O)CCCN(c2ncnc3c2c(C)nn3C)C1` (centres undefined), the “Percent Effect” value amounted to 10.34%. For the molecule `O=C(O)C(F)(F)F.O=C(O)C(F)(F)F.O=C(c1ccco1)N1C[C@@H]2OCCN(CCN3CCCC3)[C@@H]2C1`, the “Percent Effect” value is -4.474%.

`Cc1ccc(C(=O)N2CCC3(CCCN(c4ncc(F)cn4)C3)C2)cn1.O=C(O)C(F)(F)F` (centres undefined): the “Percent Effect” value stood at 10.32%. For `O=C(CCc1ccsc1)NCC1CCN(c2ccccc2)C1` (centres undefined) the value was 105.9%; for `Cc1ccc2c(c1)CCC21CCN(C(=O)CN(C)C)CC1.O=C(O)C(F)(F)F`, -22.19%; for `Cc1cnccc1-c1cnn(CCNC(=O)c2ccccn2)c1C1CC1.Cl`, 22.13%.

In the case of `O=C(NCCc1cccc(Cl)c1)C1CCOCC1`, the “Percent Effect” value came to -3.977%. For `c1coc(-c2nc(CNCCn3cccn3)cs2)c1` the value was -1.03%; for `CCS(=O)(=O)N1CCC2(CCCN(Cc3cc(OC)ccc3F)C2)C1` (centres undefined), 24.11%.

For `CCC(=O)N1CCC2(CC1)CN(CCO)Cc1ccccc12.O=C(O)C(F)(F)F`, the “Percent Effect” value stood at -19.17%.

Consider `Cc1ccc(CN2CCC3(CCC(=O)N3CC(=O)N(C)C)CC2)s1.O=C(O)C(F)(F)F`, for which the “Percent Effect” value stood at 11.8%. Consider `COCCN1C[C@@H]2[C@@H](OC)CCN(Cc3ccsc3)[C@@H]2C1.O=C(O)C(F)(F)F.O=C(O)C(F)(F)F`, for which the “Percent Effect” value was -56.24%. For `CN(C)C(=O)N1C[C@@H]2CC[C@H](C1)N(C(=O)c1cccc(N(C)C)c1)C2` the value was -44.86%; for `CSc1ccc(CNC2CCN(CCc3ccncc3)CC2)cc1`, 5.943%.

For `Cc1nn(C(C)C)c(C)c1NC(=O)c1ccccc1`, the “Percent Effect” value is -7.424%. For `Cc1nn(C)c2c(=O)n(CC(=O)NCc3ccc(N(C)C)cc3)ccc12` the value was 2.829%; for `CN(Cc1nccs1)c1nc(-c2ccccn2)nc2c1CCNCC2`, 47.94%. Turning to `CCOCc1cccc(S(=O)(=O)Nc2ncc(C)s2)c1`, the “Percent Effect” value is given as 52.82%. In the case of `c1ccc(CCN2CCCC2c2cccc(Nc3nccs3)n2)cc1` (centres undefined), the “Percent Effect” value is 104.9%. Regarding `CC(C)c1nn(C)cc1CNCc1ccnc(N(C)C)c1.Cl`, the “Percent Effect” value is on record as -35.39%. Under `O=C(Nc1nccs1)c1csc(NC2CCCC2)n1` stands 106.3%; under `Cn1cc(N2CC3(CCN(CC4CCC4)CC3)OCC2=O)cn1.O=C(O)C(F)(F)F`, 10.75%; under `O=C(O)C(F)(F)F.O=C(O)C(F)(F)F.c1cncc(-c2ccc3c(c2)CCC32CCN(Cc3ccco3)CC2)c1`, 104%. Under `COc1c(CNC(c2ccccc2F)c2nccn2C)c(C)nn1C` (centres undefined) stands -25.27%.
